# Structures can show the parent of a compound that is named as a salt. ± gives the standard deviation of the averaged measurements.
# Key:
# [1] = test system: Saccharomyces cerevisiae BY4741 SeMeCo community; assay: mean cell size (pixel area) (pixels); higher = larger cells; conditions: 10 µM; 24 h; SM minimal medium
# How it was run: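 A four-plasmid fluorescent Saccharomyces cerevisiae BY4741 community was tested; each plasmid complements one auxotrophy and carries a fluorescent marker. An overnight preculture at OD600 = 1.0 was diluted to OD600 = 0.3, and 70 µl was added to 384-well plates acoustically predosed with drug (final 10 µM) in SM medium for 24 h. Cells were fixed with paraformaldehyde and imaged by automated confocal microscopy, with analysis in Harmony. Mean cell pixel area per well is averaged over 3 replicates. Same SeMeCo high-content imaging drug screen: Selleck FDA-approved drugs at 10 µM, 24 h in SM medium, 384-well plates, 3 replicates.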
# [2] = test system: Saccharomyces cerevisiae BY4741 SeMeCo community; assay: z-score of prototroph abundance vs DMSO median; higher = larger share of this subpopulation than in DMSO controls; conditions: 10 µM; 24 h; SM minimal medium; subpopulation (auxotrophy): Prototroph
# How it was run: (§1)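 A Saccharomyces cerevisiae BY4741 community carried four plasmids, each restoring one auxotrophy and encoding a distinct fluorescent protein. It was pre-grown overnight to OD600 1.0, diluted to 0.3, and 70 µl was added to 384-well plates acoustically predosed with library drugs (10 µM final), then grown 24 h in minimal SM medium. Cells were paraformaldehyde-fixed and imaged by automated confocal microscopy, with single-auxotroph fluorescent strains setting thresholds and autofluorescence correction. Each subpopulation's abundance was scored as a z-score against the vehicle-well median.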
# [3] = test system: Saccharomyces cerevisiae BY4741 SeMeCo community; assay: z-score of subpopulation abundance vs DMSO median, subpopulation auxotrophic for M; higher = larger share of this subpopulation than in DMSO controls; conditions: 10 µM; 24 h; SM minimal medium; subpopulation (auxotrophy): M
# How it was run: as §1
# [4] = test system: Saccharomyces cerevisiae BY4741 SeMeCo community; assay: z-score of subpopulation abundance vs DMSO median, subpopulation auxotrophic for L; higher = larger share of this subpopulation than in DMSO controls; conditions: 10 µM; 24 h; SM minimal medium; subpopulation (auxotrophy): L
# How it was run: as §1
# [5] = test system: Saccharomyces cerevisiae BY4741 SeMeCo community; assay: z-score of subpopulation abundance vs DMSO median, subpopulation auxotrophic for U; higher = larger share of this subpopulation than in DMSO controls; conditions: 10 µM; 24 h; SM minimal medium; subpopulation (auxotrophy): U
# How it was run: as §1
# [6] = test system: Saccharomyces cerevisiae BY4741 SeMeCo community; assay: z-score of subpopulation abundance vs DMSO median, subpopulation auxotrophic for H; higher = larger share of this subpopulation than in DMSO controls; conditions: 10 µM; 24 h; SM minimal medium; subpopulation (auxotrophy): H
# How it was run: as §1
# [7] = test system: Saccharomyces cerevisiae BY4741 SeMeCo community; assay: z-score of subpopulation abundance vs DMSO median, subpopulation auxotrophic for LU; higher = larger share of this subpopulation than in DMSO controls; conditions: 10 µM; 24 h; SM minimal medium; subpopulation (auxotrophy): LU
# How it was run: as §1
# [8] = test system: Saccharomyces cerevisiae BY4741 SeMeCo community; assay: z-score of subpopulation abundance vs DMSO median, subpopulation auxotrophic for LM; higher = larger share of this subpopulation than in DMSO controls; conditions: 10 µM; 24 h; SM minimal medium; subpopulation (auxotrophy): LM
# How it was run: as §1
# [9] = test system: Saccharomyces cerevisiae BY4741 SeMeCo community; assay: z-score of subpopulation abundance vs DMSO median, subpopulation auxotrophic for HM; higher = larger share of this subpopulation than in DMSO controls; conditions: 10 µM; 24 h; SM minimal medium; subpopulation (auxotrophy): HM
# How it was run: as §1
# [10] = test system: Saccharomyces cerevisiae BY4741 SeMeCo community; assay: z-score of subpopulation abundance vs DMSO median, subpopulation auxotrophic for UM; higher = larger share of this subpopulation than in DMSO controls; conditions: 10 µM; 24 h; SM minimal medium; subpopulation (auxotrophy): UM
# How it was run: as §1
# [11] = test system: Saccharomyces cerevisiae BY4741 SeMeCo community; assay: z-score of subpopulation abundance vs DMSO median, subpopulation auxotrophic for HL; higher = larger share of this subpopulation than in DMSO controls; conditions: 10 µM; 24 h; SM minimal medium; subpopulation (auxotrophy): HL
# How it was run: as §1
# [12] = test system: Saccharomyces cerevisiae BY4741 SeMeCo community; assay: z-score of subpopulation abundance vs DMSO median, subpopulation auxotrophic for HLU; higher = larger share of this subpopulation than in DMSO controls; conditions: 10 µM; 24 h; SM minimal medium; subpopulation (auxotrophy): HLU
# How it was run: as §1
# [13] = test system: Saccharomyces cerevisiae BY4741 SeMeCo community; assay: z-score of subpopulation abundance vs DMSO median, subpopulation auxotrophic for HUM; higher = larger share of this subpopulation than in DMSO controls; conditions: 10 µM; 24 h; SM minimal medium; subpopulation (auxotrophy): HUM
# How it was run: as §1
# [14] = test system: Saccharomyces cerevisiae BY4741 SeMeCo community; assay: z-score of subpopulation abundance vs DMSO median, subpopulation auxotrophic for LUM; higher = larger share of this subpopulation than in DMSO controls; conditions: 10 µM; 24 h; SM minimal medium; subpopulation (auxotrophy): LUM
# How it was run: as §1
# [15] = test system: Saccharomyces cerevisiae BY4741 SeMeCo community; assay: z-score of subpopulation abundance vs DMSO median, subpopulation auxotrophic for HLUM; higher = larger share of this subpopulation than in DMSO controls; conditions: 10 µM; 24 h; SM minimal medium; subpopulation (auxotrophy): HLUM
# How it was run: as §1
# [16] = test system: Saccharomyces cerevisiae BY4741 SeMeCo community; assay: z-score of subpopulation abundance vs DMSO median, subpopulation auxotrophic for HLM; higher = larger share of this subpopulation than in DMSO controls; conditions: 10 µM; 24 h; SM minimal medium; subpopulation (auxotrophy): HLM
# How it was run: as §1
# [17] = test system: Saccharomyces cerevisiae BY4741 SeMeCo community; assay: z-score of subpopulation abundance vs DMSO median, subpopulation auxotrophic for HU; higher = larger share of this subpopulation than in DMSO controls; conditions: 10 µM; 24 h; SM minimal medium; subpopulation (auxotrophy): HU
# How it was run: as §1
Structure (SMILES),mean cell size [1],z-score of prototroph abundance [2],z-score of subpopulation abundance [3],z-score of subpopulation abundance [4],z-score of subpopulation abundance [5],z-score of subpopulation abundance [6],z-score of subpopulation abundance [7],z-score of subpopulation abundance [8],z-score of subpopulation abundance [9],z-score of subpopulation abundance [10],z-score of subpopulation abundance [11],z-score of subpopulation abundance [12],z-score of subpopulation abundance [13],z-score of subpopulation abundance [14],z-score of subpopulation abundance [15],z-score of subpopulation abundance [16],z-score of subpopulation abundance [17]
CC(=O)NC[C@H]1CN(c2ccc(N3CCOCC3)c(F)c2)C(=O)O1 [Linezolid],12.51 ± 0.11,-0.12,-0.22,-0.63,1.39,-0.56,0.78,0.19,-0.27,0.29,-0.58,0.07,0.01,-0.15,-0.36,–,–
N[C@@H]1CCCCN(c2c(F)cc3c(=O)c(C(=O)O)cn(C4CC4)c3c2Cl)C1 [Besifloxacin HCl],12 ± 0.16,–,-0.11,0.15,0.87,0.1,0.95,–,-0.14,-0.28,–,0.25,–,-0.19,0.22,0.44,–
Cc1cc(C)nc(NS(=O)(=O)c2ccc(N)cc2)n1 [Sulfamethazine],12.5 ± 0.25,0,0.92,0.4,-0.82,0.21,-0.83,0.84,0.43,-0.43,-0.28,0.31,-0.1,-0.16,0.42,–,–
CCn1cc(C(=O)O)c(=O)c2ccc(C)nc21 [Nalidixic acid],11.87 ± 0.1,1.23,-1.04,1.23,-0.51,-0.95,-0.49,0.23,-1.62,-1.42,-0.13,-0.15,-1.86,-0.71,-0.59,–,-0.52
CCC1(c2ccccc2)C(=O)NCNC1=O [Primidone],12.6 ± 0.23,–,0.8,-0.17,–,-0.52,-0.48,-0.37,0.36,0.54,-0.36,-0.29,0.42,0.18,0.15,–,0.35
CCC(C)(C)c1ccc(CC(C)CN2C[C@@H](C)O[C@@H](C)C2)cc1 (some centres not stated) [Amorolfine HCl],12 ± 0.35,-9.52,9.64,-4.45,1.83,8.59,-0.63,-0.63,8.92,–,1.91,2.33,6,3.94,5.77,–,5.04
C#C[C@]1(O)CC[C@H]2[C@@H]3CCC4=Cc5oncc5C[C@]4(C)[C@H]3CC[C@@]21C [Danazol],12.2 ± 0.23,0,-0.89,-0.15,0.53,-0.48,0.13,0.04,-0.49,0.52,–,-0.45,0.74,0.22,-0.4,–,0.32
